# Sfp inh: blocks B. subtilis Sfp PPTase activity | actives 3.5% (n = 310,000) | AID 1490 | Potency, µM, for inactives: largest response in the series, negative = inhibition, usual class: inhibitors | Biochemical Sfp PPTase activity, qHTS;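 also: the enzyme is Sfp with the accession as filed and its product quenches rhodamine fluorescence; 0% = enzyme reaction without inhibitor and -100% = no enzyme wells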
#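 Buffer: 50 mM Hepes-Na pH 7.6, 10 mM MgCl2, 0.01% Nonidet P-40, 0.01% BSA. Enzyme 15 nM, pre-exposed to compound 15 min; substrates then added and fluorescence change tracked over 30 min.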
# L3MBTL1 inh: L3MBTL1 (human) inhibition | AlphaScreen L3MBTL1–H3K9me1 peptide binding | Potency, µM (series often up to 57.1 µM), for inactives: top-dose activity, negative = inhibition, hits mostly inhibitors | actives 0.66% (n = 230,000); also: % is scaled to controls: 0 for no effect and ±100 for the full control effect; nearly all actives have a fitted effect of over 60% in size
#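 AlphaScreen assay: L3MBTL1 (50 nM final) was preincubated 30 min at room temperature with biotinylated H3(1-15)K9me1 peptide (75 nM final), then 30 min with library compounds; streptavidin donor and nickel chelate acceptor beads (10 ug/mL final) added, 30 min dark.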
# JMJD2A Tudor inh: blocks the human JMJD2A Tudor domain; AlphaScreen JMJD2A-Tudor / H3K4me3 peptide binding; O75164; actives 4.4% (n = 390,000); Potency, µM (titrated, usually from 114 µM), without a hit: top-dose activity change, negative = inhibition, usual class: inhibitors; also: % is scaled to controls: 0 for no effect and ±100 for the full control effect; nearly all actives have a fitted effect of over 50% in size
# BAZ2B block: inhibitors of human BAZ2B bromodomain; actives 4.4% (n = 360,000); AlphaScreen BAZ2B-H3K14Ac peptide displacement; Potency, µM (doses to about 114 µM), for inactives: top-dose activity change, negative = inhibition, hits mostly inhibitors; AID 504333; also: % is scaled to controls: 0 for no effect and ±100 for the full control effect; nearly all actives have a fitted effect of over 60% in size
#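 Inhibition is scored as reduced AlphaScreen emission. The BAZ2B/b-H3(5-23)K14Ac complex (50 nM each) in PBS pH 7.4, 0.01% Tween-20 meets compound (up to 110 uM) for 30 min at RT before bead addition.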
# HP1b binding inh: HP1-beta chromodomain-methylated histone interaction inhibition | Potency, µM (highest dose often 114 µM), without a hit: at the highest dose activity change, negative = inhibition, hits mostly inhibitors | P83916 | AlphaScreen HP1-beta / biotin-H3K9me3 peptide binding | actives 0.56% (n = 390,000); also: nearly all actives have a fitted effect of over 70% in size
# Target sequence (P83916 whole entry, looked up): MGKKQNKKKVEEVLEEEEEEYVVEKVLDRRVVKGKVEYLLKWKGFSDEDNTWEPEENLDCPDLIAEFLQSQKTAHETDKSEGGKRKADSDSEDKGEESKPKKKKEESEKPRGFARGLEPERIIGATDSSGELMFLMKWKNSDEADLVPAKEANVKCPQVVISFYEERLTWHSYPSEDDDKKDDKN
#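 Compound inhibition of the preformed complex between 50 nM HP1-beta and 50 nM biotinylated H3K9me3 peptide was read by AlphaScreen. Buffer was PBS pH 7.4 with 0.01% Tween-20. Incubations ran 30 min at room temperature, with 10 ug/mL donor/acceptor beads.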
# G9a inh: blocks human histone lysine methyltransferase G9a; Potency, µM (top dose mostly 102 µM), without a hit: at the highest dose activity, negative = inhibition, hits mostly inhibitors; Q96KQ7; G9a H3K9 monomethylation, AlphaScreen, 2 h; actives 8.8% (n = 350,000); also: % is scaled to controls: 0 for no effect and ±100 for the full control effect; nearly all actives have a fitted effect of over 75% in size
# Target sequence (Q96KQ7 913-1193 limits assumed): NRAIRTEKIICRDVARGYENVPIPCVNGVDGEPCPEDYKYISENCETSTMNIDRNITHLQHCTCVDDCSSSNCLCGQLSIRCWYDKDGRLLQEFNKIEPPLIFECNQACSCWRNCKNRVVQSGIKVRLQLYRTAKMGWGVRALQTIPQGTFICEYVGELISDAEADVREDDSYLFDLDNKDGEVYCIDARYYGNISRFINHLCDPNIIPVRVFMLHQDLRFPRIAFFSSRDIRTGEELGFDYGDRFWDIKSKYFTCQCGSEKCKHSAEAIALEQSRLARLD
#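 Methyltransferase reactions run at room temperature for 2 h (20 nM enzyme, 500 nM biotin-H3K9 peptide, 20 uM SAM) after a 15 min compound preincubation; product detected by AlphaScreen beads and anti-H3K9me1 antibody.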
# * = called active by the depositor; ? = inconclusive; · = not tested or not shown; [ ] = dose if it differs, or a comment. Shown are actives, neighbours in structure and some others; about 12% of the full set was active somewhere. Calls follow the shape of the dose curve; as a rule, active = well fitted curve in the direction sought with a large enough effect; inconclusive = small, poorly fitted or top-dose-only effect, or another doubt; inactive = no such curve, though single readings can be large; an effect the other way counts as inactive or inconclusive. Potency is read from the fitted curve at half-maximal effect.
SMILES,Sfp inh,L3MBTL1 inh,JMJD2A Tudor inh,BAZ2B block,HP1b binding inh,G9a inh
Cc1oc(-c2cccc(Cl)c2)nc1CN1CCC(C(=O)NCc2ccc(F)cc2)CC1,·,·,-18%,-15%,23%,-3%[59 µM]
Cc1ccc(OCCOCCn2c(-c3ccc(Cl)cc3)nc3ccccc3c2=O)cc1,·,·,30%,35%,98%,-7%[59 µM]
CC1(C)CN=c2s/c(=C\c3ccc(Cl)cc3)c(=O)n2C1,-8%,1%,-10%,?,13%,71µM*
O=C(CCn1c(=S)[nH]c2ccccc2c1=O)N1CCCCC1,-6%,·,-8%,-11%,5%[57 µM],·
COc1ccccc1C(=O)C1CCCN(C(=O)c2ccccc2Cl)C1 (configuration not stated),4%,·,4%,4%,31%,-9%
CNC(=S)NNC(=O)c1cn(C)nc1C,79µM*,14%,-10%,-8%,54%,40µM*
O=C(NCc1ccco1)C1CC(c2ccccc2C(F)(F)F)=NO1 (configuration not stated),-9%,·,-12%,-1%,33%,6%[59 µM]
CCN(C(=O)CSc1nc2ccccc2[nH]1)C1CCS(=O)(=O)C1 (configuration not stated),·,7%,1%,·,30%,·
COc1ccc(CC2CCOC2=O)cc1 (configuration not stated),12%,-3%,-23%,·,12%,-16%[59 µM]
CCCCCC(O)CCc1n[nH]c(=S)n1-c1ccccc1 (configuration not stated),-5%,-1%,20µM*,5%[57.1 µM],13%,8.9µM*
CCc1nnc(NC(=O)CS(=O)(=O)Cc2ccccc2)s1,3%,·,-1%,3%,-10%,-7%
CCCNC(=O)c1ccc(N2CCC3(CC2)CC(c2ccccc2)=NO3)c(NC(=O)c2cccc(OC)c2)c1,13%,-1%,56µM*,?,23%,45µM*
Cc1cc(C)c(NC(=O)Nc2ccccc2)c(C)n1,·,-1%,-11%,5%,13%,5%[12.7 µM]
CNC(=O)c1ccc(-c2sc3nc(N4CCOCC4)c4c(c3c2N)CCCC4)o1,-28%,9%,?,?,42%,?
CCOC(=O)c1ccc(N=Nc2c(C)[nH]n(-c3ccccc3)c2=O)cc1,-15%,-4%,?,?,-27%,4µM*
Cc1ccccc1Nc1ccc2nonc2c1[N+](=O)[O-],-4%,·,-18%,?,13%,-6%
COc1cccc2sc(NNC(=O)C3=COCCO3)nc12,-2%,·,-21%,4%,36%,13µM*
O=C(O)CN1C(=O)/C(=C\c2cc(Br)ccc2OCc2ccccc2Cl)SC1=S,?,·,?,45µM*,-20%,14µM*
C=CCCCCCCCCCBr,1%,·,·,·,·,·
